Sampled rows, rich in hits. Any-hit rate of the full collection: about 4.7%.
Pemphigus Ab inh – inhibitors of pemphigus antibody binding to human desmoglein-3; DSG3-coupled beads, scFv-anti-DSG3-GFP binding, flow cytometry; stronger effect = lower value; actives 0.48% (n = 310,000); AID 588358; binding (percent of control), % at 10 µM;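 active = binding more than 3 SD below its plate's average and above zero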;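 note: hits lower antibody fragment binding to DSG3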
MPTP block – permeability transition pore inhibition | isolated mouse mitochondria, Ca2+ swelling absorbance, 30 min | inhibition, % at 10 µM | actives 1.4% (n = 360,000);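 active = inhibition of 50% or more, scaled per plate between neutral and stimulator controls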;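 note: 0% = DMSO wells given calcium and 100% = 1 mM EGTA wells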
rCAG binder – r(CAG) repeat RNA binding | actives 1.3% (n = 370,000) | inhibition, % at 3 µM | TO-PRO-1 dye displacement fluorescence;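 active = inhibition above the plate cutoff, the mean of all test compounds on that plate plus 3 SD, cut at about 35% in these data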;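 note: 0% = DMSO alone and 100% = 100 µM mitoxantrone as full dye displacement; higher means more dye released from RNA so lower well fluorescence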
ADAM10 inh – ADAM10 inhibition, QFRET primary screen. AID 720582. O14672. recombinant ADAM10, EDANS/DABCYL FRET peptide cleavage, 3 h. actives 0.62% (n = 370,000). inhibition, % at 7 µM;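 active = inhibition above a per-campaign cutoff equal to the mean of compounds falling between control-based bounds plus 3 SD, cut at about 20% in these data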;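 note: 0% = DMSO wells while the 100% control is not disclosed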
proKLK7 act – activates the human kallikrein-7 zymogen. AID 652039. actives 0.9% (n = 370,000). purified proKLK7, EDANS-DABCYL substrate fluorescence; 100% is mature enzyme control, 0% vehicle. activation, % at 7 µM;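 active = activation above the mean of all tested compounds plus 3 SD, computed per campaign excluding outliers beyond control limits, cut at about 13% in these data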
Target sequence (P49862 whole entry, looked up): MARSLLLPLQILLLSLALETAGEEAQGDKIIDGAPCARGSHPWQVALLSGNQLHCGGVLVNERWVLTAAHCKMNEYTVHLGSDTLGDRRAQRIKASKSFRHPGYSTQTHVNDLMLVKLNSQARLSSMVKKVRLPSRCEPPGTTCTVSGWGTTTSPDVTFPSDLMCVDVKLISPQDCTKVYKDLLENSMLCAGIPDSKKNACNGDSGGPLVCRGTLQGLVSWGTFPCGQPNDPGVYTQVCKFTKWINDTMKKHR
ADAM17 inh – inhibitors of human ADAM17 | P78536 | recombinant ADAM17, EDANS/DABCYL FRET peptide cleavage | inhibition, % at 6.95 µM | actives 0.83% (n = 370,000);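 active = inhibition above the mean of compounds lying between control limits plus 3 SD, set per campaign, cut at about 8.5% in these data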;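 note: 0% = DMSO-only wells as the low control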
ADAM10 confirm – confirmation of inhibitors of human ADAM10; shares compounds with ADAM10 inh; ADAM10 QFRET peptide cleavage, EDANS fluorescence; inhibition, % at 6.95 µM; actives 1% (n = 2,100); AID 743208;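 active = inhibition above about 20% chosen separately for each screening run, limit read from the data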;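 note: 0% = DMSO wells and 100% = marimastat wells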
ADAM17 ctr – counter-screen for ADAM10 exosite inhibitors: inhibitors of human ADAM17; ADAM17 QFRET peptide cleavage, EDANS fluorescence; inhibition, % at 6.95 µM; shares compounds with ADAM10 inh; actives 0.5% (n = 2,100); AID 743214;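 active = mean triplicate inhibition above the solvent-only control wells' mean plus 3 SD, cut at about 12% in these data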;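 note: 0% = DMSO wells and 100% = marimastat wells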
ADAM10 ctr – ADAM10 inhibition, counter-screen for ADAM17 exosite hits; recombinant ADAM10, EDANS/DABCYL FRET peptide cleavage, 3 h; actives 47% (n = 2,900); shares compounds with ADAM17 inh; AID 743256; inhibition, % at 6.95 µM;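 active = mean inhibition over the triplicate runs exceeds the activity threshold set in the earlier primary screen, cut at about 20% in these data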;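 note: 0% = DMSO wells and 100% = marimastat wells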
ADAM17 confirm – confirmation of inhibitors of human ADAM17 | shares compounds with ADAM17 inh | recombinant ADAM17, EDANS/DABCYL QFRET peptide cleavage | inhibition, % at 6.95 µM | actives 65% (n = 2,900) | AID 743257;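 active = mean inhibition across replicates above the hit cutoff set in the primary screen, cut at about 8.5% in these data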;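 note: 0% = DMSO wells and 100% = marimastat wells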
Active calls of the source: *; / = no result given.

SMILES | Pemphigus Ab inh | MPTP block | rCAG binder | ADAM10 inh | proKLK7 act | ADAM17 inh | ADAM10 confirm | ADAM17 ctr | ADAM10 ctr | ADAM17 confirm
C[C@H](NC(=O)c1nc[nH]c1C(=O)NC(c1ccccc1)c1ccccc1)C(=O)OC(C)(C)C | 102 | 1 | 4 | 24* | 0 | 14* | 3 | 2 | 43* | 24*
O=C(NCc1cc(C(F)(F)F)cc(C(F)(F)F)c1)C1CC(c2ccccc2C(F)(F)F)=NO1 (stereo not given) | / | / | -5 | 31* | 0 | 17* | 0 | 0 | 49* | 25*
CC(OC(=O)CCCCCN=C1NS(=O)(=O)c2ccccc21)C(=O)Nc1cc(Cl)cc(Cl)c1 (stereo not given) | 88 | 21 | 17 | 29* | 1 | 15* | 4 | 1 | 17 | 15*
Cc1[nH]c2ccccc2c1CC(=O)Nc1ccc(N(C)c2cccnc2)c(-c2ccc(F)c(F)c2)c1 | / | / | 15 | -18 | -1 | -6 | / | / | / | /
COC(=O)[C@@]1(Cc2ccc(OC)cc2)[C@H]2c3cc(C(=O)N4CCCC4)n(CCN4CCOCC4)c3C[C@H]2CN1C(=O)c1ccccc1 | / | -2 | 4 | 9 | 0 | 1 | / | / | / | /
NC(=O)C1CCN(c2nc3ccccc3nc2NS(=O)(=O)c2ccc(Br)cc2)CC1 | 98 | 2 | 29 | -31 | 0 | -10 | / | / | / | /
Cc1ccccc1-c1noc(-c2ccc(O)cc2)n1 | 123 | 33 | 14 | 33* | 0 | 13* | 2 | 0 | 19 | 12*
C=CCN1C(=O)c2n[nH]c(COC)c2C1c1ccc(Br)cc1 (stereo not given) | / | / | 1 | -5 | 0 | -3 | / | / | / | /
Cc1cc(C)nc(N2N=C(c3ccccc3)CC2=O)n1 | 99 | 1 | 3 | -4 | 0 | -3 | / | / | / | /
NS(=O)(=O)c1ccc(CNC(=O)c2ccc3c(c2)OCO3)cc1 | 103 | 0 | 1 | -14 | 0 | -5 | / | / | / | /
Cc1ccc(NC(=O)OCCN(C)C(=O)Nc2ccc(C)cc2C)c(C)c1 | / | / | -1 | -12 | 0 | -6 | / | / | / | /
C[C@@H]1C=CCCO[C@]12C(=O)N(Cc1ccc(F)cc1)c1cccc(Br)c12 | / | / | 1 | 5 | 0 | 2 | / | / | / | /
COc1ccc(N2CCN(CCCNC(=O)Cn3c(=O)c4cccn4c4c(C)ccnc43)CC2)cc1 | / | / | / | 9 | / | -2 | / | / | / | /
Cc1ccc(O)c(CNc2ccc(S(=O)(=O)Nc3nccs3)cc2)c1 | 95 | 0 | 20 | 4 | 0 | 3 | / | / | / | /
CC(NS(=O)(=O)OCC(Cl)(Cl)Cl)c1ccc(C(C)(C)C)cc1 (stereo not given) | 111 | 43 | -3 | 31* | 0 | 15* | 9 | 3 | 45* | 22*
O=C1CC(c2ccco2)CC(O)=C1C=Nc1cc(Cl)ccc1Cl (stereo not given) | 99 | 0 | 15 | -3 | 1 | 2 | / | / | / | /
Cc1cc(C(=O)COC(=O)CC2Sc3ccccc3NC2=O)c(C)n1-c1ccc2c(c1)OCO2 (stereo not given) | 104 | 6 | 7 | 10 | 0 | 3 | / | / | / | /
COc1cccc(OC(=O)c2ccccc2)c1OC(=O)c1ccccc1 | 116 | -3 | 2 | 27* | -1 | 15* | 2 | 2 | 11 | 8
O=C(NNC(=O)c1nc2ccccc2[nH]1)OCc1ccccc1 | 106 | 0 | -1 | -6 | 0 | -3 | / | / | / | /
COc1ccc(/C=C/c2nc(-c3ccccc3O)n(-c3ccccc3)n2)cc1 | 98 | 4 | 4 | -11 | 1 | -3 | / | / | / | /
C=C1CC(Cn2cc(Br)c(=O)[nH]c2=O)(c2ccc(-c3ccccc3)cc2)OC1=O (stereo not given) | 93 | -1 | 20 | -5 | 0 | -2 | / | / | / | /
COCCN=c1scc(-c2cc(OC)c(OC)c(OC)c2)n1/N=C/c1c(C)[nH]c2ccccc12 | 110 | 4 | 19 | 26* | -1 | 17* | 18 | 8 | 7 | 17*
O=C(NCc1ccc(OC(F)(F)F)cc1)C1CC(c2c(Cl)cccc2Cl)=NO1 (stereo not given) | 93 | 1 | -6 | 21* | 0 | 9.5* | 2 | 0 | 24* | 13*
O=C(NCC1CCN(C(=O)C(=O)c2cccs2)CC1)c1ccc2ccccc2c1 | / | / | 3 | 1 | 1 | -3 | / | / | / | /
CCc1nc2ccc(C(=O)NCc3ccc4c(c3)OCO4)cn2c1N(C)Cc1ccc(OC)cc1 | / | 1 | 2 | 30* | 1 | 19* | 4 | 1 | 24* | 15*
SMILES | Pemphigus Ab inh | MPTP block | rCAG binder | ADAM10 inh | proKLK7 act | ADAM17 inh | ADAM10 confirm | ADAM17 ctr | ADAM10 ctr | ADAM17 confirm
Cn1cccc1C(=O)Nc1ccc(Cl)c(S(=O)(=O)N2CCCCC2)c1 | / | -1 | 11 | 40* | 0 | 17* | 3 | 1 | 10 | 6
O=C(Nc1cc(Cl)ccc1O)C1CC(c2c(F)cccc2Cl)=NO1 (stereo not given) | 103 | 3 | 18 | 26* | -1 | 9.6* | 9 | 4 | 19 | 12*
O=C(COc1ccc(Br)cc1)N1CCN(c2ccc([N+](=O)[O-])c(N3CCCCC3)c2)CC1 | 112 | 0 | 3 | 24* | 0 | 11* | 8 | 1 | 32* | 18*
C=C(C)C(=O)OCC(O)COc1ccc(C(C)(C)c2ccc(OCC(O)COC(=O)C(=C)C)cc2)cc1 (stereo not given) | / | -3 | 5 | 35* | 0 | 9.5* | 8 | 2 | 33* | 18*
COc1cc(C(=O)N(C(C)C)C2CCCCC2)cc(OC)c1OC | 102 | -2 | -3 | -18 | 1 | -5 | / | / | / | /
CCCCC[C@@H](C)N1C[C@H](COCc2ccccc2)Oc2cc(N3CC[C@@H](O)C3)ccc2S1(=O)=O | / | 3 | 7 | 22* | 1 | 9.9* | 10 | 4 | 40* | 24*
Cc1ccsc1/C=N/n1c(-c2cc(-c3ccccc3)n[nH]2)n[nH]c1=S | / | 10 | 29 | 3 | 0 | -1 | / | / | / | /
O=C(COC(=O)c1cccc(NS(=O)(=O)c2ccc(F)c(F)c2)c1)NC(=O)NC1CCCCC1 | 100 | 11 | 23 | 28* | 0 | 13* | 7 | 2 | 18 | 10*

Bioassay records as filed in PubChem BioAssay.
